CYP2C19 inhib – blockers of cytochrome P450 2C19 activity – biochemical, luminescence, ADME assay, primary screen; CYP2C19 Supersomes, luciferin-H EGE luminescence, 30 min; 96,000 compounds, 21% hits; P33261; inhibition, % at 5 µM;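 active means CYP2C19 inhibition above a set limit at 5 µM in the primary screen, cut at about 50% in these data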;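 further: plate controls were negative control wells for no effect and 2.5 mM tranylcypromine positive control for full effect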
CYP2C19 activ – human CYP2C19 activators, primary screen, biochemical, luminescence; 96,000 tested, under 10 active; Cytochrome P450 2C19 (Homo sapiens), P33261; recombinant CYP2C19, luciferin-H EGE luminescence; active compounds read high; 0 = fully inhibited enzyme, 1 = untreated enzyme; activation factor at 5 µM;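 active means activation factor of at least 2 at 5 µM in the primary screen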;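 further: 0 = wells with 2.5 mM tranylcypromine and 1 = vehicle-only wells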
Measles CPE – compounds protecting cells from measles virus cytopathic effect, primary screen, measles RdRp inhibitor project, single point, MLSMR library, absorbance. 140,000 compounds, 1.5% hits. AID 841, 2007. protection (pct of control), % at 4 µM. Measles virus-infected cells, CPE protection; in the data active means protection mostly above about 24%, no sharp cut-off; inactive means mostly below about 26%
CYP2C9 inhib – blockers of cytochrome P450 2C9 activity – biochemical, luminescence, ADME assay, primary screen. P11712. CYP2C9 Supersomes, luciferin-H conversion. inhibition, % at 5 µM. 96,000 compounds, 20% hits. AID 777, 2007;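 active means blocking of liver enzyme CYP2C9 beyond about 50% at 5 µM, limit read from the data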
Target sequence (P11712 whole entry, looked up): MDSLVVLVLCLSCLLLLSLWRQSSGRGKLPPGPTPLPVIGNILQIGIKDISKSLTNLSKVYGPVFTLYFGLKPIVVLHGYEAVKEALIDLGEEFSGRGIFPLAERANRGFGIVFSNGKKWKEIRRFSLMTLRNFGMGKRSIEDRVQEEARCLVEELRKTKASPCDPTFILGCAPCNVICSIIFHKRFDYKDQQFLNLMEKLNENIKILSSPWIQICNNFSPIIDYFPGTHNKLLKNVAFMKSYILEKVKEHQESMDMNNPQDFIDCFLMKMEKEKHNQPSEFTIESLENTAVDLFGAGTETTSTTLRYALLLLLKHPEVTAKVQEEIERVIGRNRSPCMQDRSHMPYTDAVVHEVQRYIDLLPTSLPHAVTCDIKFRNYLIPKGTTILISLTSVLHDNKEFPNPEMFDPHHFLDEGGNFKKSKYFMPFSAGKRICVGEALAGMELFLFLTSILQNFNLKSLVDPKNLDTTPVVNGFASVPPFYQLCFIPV
CYP2C9 activ – human CYP2C9 activators, primary screen, biochemical, luminescence. AID 1024, 2008. Cytochrome P450 2C9 (Homo sapiens), P11712. activation factor at 5 µM. 96,000 compounds, 1.4% hits. recombinant CYP2C9, luciferin-H conversion; active compounds read high; factor 1 = untreated enzyme, 0 = blocked;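 active means activation factor of 2 or more for CYP2C9 at a 5 µM dose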;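 further: 0 = sulfaphenazole-blocked wells and 1 = vehicle-only wells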
Active calls of the source: *; . = no result shown. Shown are actives, neighbours in structure and some others; about 22% of the full set was active somewhere.

SMILES	CYP2C19 inhib	CYP2C19 activ	Measles CPE	CYP2C9 inhib	CYP2C9 activ
Cc1cc2cc(CN(CCCO)S(=O)(=O)c3cccc4nsnc34)c(=O)[nH]c2cc1C	2.8	1	3.7	92.8*	0.1
c1ccc(CSc2nnc(NC3=NCCCCC3)s2)cc1	68.3*	0.3	9.3	36.6	0.6
CCOc1ccc2nc(NCCCNS(=O)(=O)c3ccccc3)c(C#N)cc2c1	36.4	0.6	14.7	54.8*	0.5
O=C(CCS(=O)(=O)c1ccc(Br)s1)NCc1ccc2c(c1)OCO2	35.1	0.6	5.9	81.2*	0.2
Cc1coc(NC(=O)CSc2nc(-c3ccncc3)cc(C(F)(F)F)c2C#N)n1	19.7	0.8	9.3	35.3	0.6
Cc1nc2ccccc2cc1C(=O)N/N=C/c1ccccc1[N+](=O)[O-]	.	.	3.3	.	.
Cc1sc(NC(=O)C2CCCCC2C(=O)O)c(C(N)=O)c1C (configuration not stated)	0.3	1	3.6	11.6	0.9
CCC(=O)Nc1nc2c(OC)ccc(C)c2s1	.	.	13.5	.	.
Cc1cc(C)n2c(SCC(=O)Nc3ccccc3)nnc2n1	29.4	0.7	16.1	-4.6	1
O=C(c1cccs1)N1CCN(Cc2ccccc2)CC1	.	.	3.6	.	.
COc1ccccc1N(CC(O)Cn1c2ccccc2c2ccccc21)S(=O)(=O)c1ccccc1 (configuration not stated)	.	.	6.9	.	.
O=C(COc1ccccc1CNCc1ccccc1)Nc1ccccc1	93.4*	0.1	8.7	44.7	0.6
COc1ccc(C2C3=C(CC(c4ccco4)CC3=O)Nc3ccccc3N2C(C)=O)cc1 (configuration not stated)	48.1	0.5	11.4	81.2*	0.2
CCc1ccc2c(c1)/C(=C/C(=O)c1cccs1)C(=O)N2	8.4	0.9	10.6	20.3	0.8
COc1ccc(CN(CCCN2CCOCC2)C(=O)Nc2ccccc2)cc1OC	24.8	0.8	16.4	57.1*	0.4
O=C(CCC(=O)N1CCCC1)Nc1nnc(C2CCCCC2)s1	0.8	1	6.0	-17.2	1.2
CCOC(=O)C1CCCN(C(=O)c2ccc(CS(=O)(=O)c3ccc(C)cc3)o2)C1 (configuration not stated)	11.4	0.9	8.2	83.1*	0.2
Fc1ccc(NC(=S)Nc2cccc(Cl)c2)cc1	.	.	5.3	.	.
N#Cc1c(N)oc(-c2ccccc2)c1-c1ccccc1	74.7*	0.3	8.1	55.9*	0.4
CC(=O)Nc1nc(C(=O)Nc2c(C)n[nH]c2C)cs1	-11.9	1.1	2.6	-10.5	1.1
Cc1ccc(CNC(=O)CN(C)S(=O)(=O)c2cccc3cccnc23)cc1	87.5*	0.1	14.7	41.5	0.6
O=C(NCc1ccncc1)c1ccc(Cl)c(S(=O)(=O)N2CCOCC2)c1	67.8*	0.3	5.5	81.9*	0.2
O=C(Cc1ccccc1)NC(=S)Nc1cccc(C(F)(F)F)c1	2.4	1	12.6	13.1	0.9
Cc1ccc(S(=O)(=O)NCC(=O)N/N=C/c2ccc(Cl)cc2Cl)cc1	.	.	5.3	.	.
O=C(c1ccco1)N1CCN(c2ncnc3c(-c4ccccc4)nsc23)CC1	6.1	0.9	1.9	13.6	0.9
SMILES	CYP2C19 inhib	CYP2C19 activ	Measles CPE	CYP2C9 inhib	CYP2C9 activ
COC(=O)C1=C(C)N(c2cccc(C)c2)C(=O)/C1=C\c1cccs1	47.9	0.5	15.5	50.2*	0.5
Cc1ccc(-c2c3c(=O)n(C)c(=O)n(C)c3cn2Cc2cccnc2)cc1	30.6	0.7	8.6	3.0	1
Cc1nn2c(-c3ccc(Cl)cc3)nnc2s1	56.2*	0.4	2.6	6.4	0.9
COc1ccc(Cc2nnc(NC(=O)CSc3ccc(Cl)cc3)s2)cc1OC	.	.	2.9	.	.
Cc1ccc(CCNC(=O)c2ccc(CS(=O)(=O)Cc3ccccc3F)o2)cc1	75.1*	0.2	2.5	97.7*	0
O=C(CCCn1cnc([N+](=O)[O-])n1)Nc1ccc(Cl)cc1Cl	.	.	10.7	.	.
O=C(c1ccncc1)c1ccc(Br)cc1	45.1	0.5	6.8	62.3*	0.4
Cc1ccccc1S(=O)(=O)c1c(C)cc(C)n(CC(C)C)c1=O	82.1*	0.2	4.8	81.4*	0.2
CCC(=O)NC1(C(F)(F)F)C(=O)Nc2c1c(=O)[nH]c(=O)n2Cc1ccco1 (configuration not stated)	-14.1	1.1	13.7	-8.0	1.1
CCCCc1nn(-c2cc(Cl)ccc2OC)c2c1C(=O)CCC2	96.6*	0	11.4	91.5*	0.1
COC(=O)[C@H](Cc1ccccc1)NC(=O)NCc1ccc(S(N)(=O)=O)cc1	2.6	1	5.5	13.1	0.9
CCOC(=O)c1sc(NC(=O)C(CC)Sc2nnc3c4ccccc4n(C(C)C)c3n2)nc1C (configuration not stated)	35.2	0.6	21.4	66.5*	0.3
Cc1ccccc1-n1cc(C(=O)c2cc(Cl)ccc2O)cc(C#N)c1=O	.	.	5.4	.	.
O=C(O)c1ccc(N2CCCCC2)cc1	-13.2	1.1	15.2	-60.1	1.6
COc1ccc(CCN2CCCn3c2nc2c3c(=O)n(Cc3ccccc3F)c(=O)n2C)cc1OC	23.5	0.8	27.4	26.8	0.7
CC(C)NC(=O)CSc1nnc(-c2ccco2)n1N	-2.8	1	2.4	-11.8	1.1
CC(=O)N1c2ccc(S(=O)(=O)CCC(=O)O)cc2CC1C (configuration not stated)	-14.3	1.1	31.2	-12.0	1.1
Nc1ccc(C23CC4CC(CC(CO)(C4)C2)C3)cc1	71.3*	0.3	9.7	19.8	0.8
O=C(O)C(O)c1ccco1 (configuration not stated)	.	.	6.1	.	.
Cc1ccc(NC(=S)NCc2ccc3[nH]c4c(c3c2)CCCC4)cc1	.	.	10.9	.	.
COCCNC(=O)CN(c1cccc(OC)c1)S(=O)(=O)c1ccc(C)cc1	76.0*	0.2	15.1	40.2	0.6
CN1CCN(S(=O)(=O)c2ccc(-c3ccccc3)cc2)CC1	44.0	0.6	6.6	24.9	0.8
